In all, about 5,500 compounds went through this assay and about 2,000 (36%) were called active. Another 18% or so got no clear call; they are omitted. Cut-off read from the data, not from the text of the source: active = normalized growth mostly below about 0.91 (no sharp cut-off); inconclusive = no clear call, values can overlap the other calls; inactive = mostly above about 0.92. This is one part of the list.
Assay: chemical genetic growth profiling, strain panel (AID 1159580);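 note: tested at 20 µM; growth read once vehicle control cultures reached saturation at 30 °C; 1 = growth at the plate median or of vehicle wells; lower values mean less growth of the strain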
Settings: growth OD

Measured: normalized growth

Cc1cc(C(F)(F)F)c(C#N)c(=O)[nH]1
inactive: S. cerevisiae deletion strains, locus YAL013W, strain DEP1, hits give low values 1.02 | S. cerevisiae deletion strains, locus YBR229C, strain ROT2, hits give low values 1 | S. cerevisiae deletion strains, locus YCL061C, strain MRC1, hits give low values 1 | S. cerevisiae deletion strains, locus YDL101C, strain DUN1, hits give low values 0.995 | S. cerevisiae deletion strains, locus YDL134C, strain PPH21, hits give low values 1.01 | S. cerevisiae deletion strains, locus YDR150W, strain NUM1, hits give low values 0.982 | S. cerevisiae deletion strains, locus YEL061C, strain CIN8, hits give low values 1 | S. cerevisiae deletion strains, locus YGR078C, strain PAC10, hits give low values 1 | S. cerevisiae deletion strains, locus YHR030C, strain SLT2, hits give low values 1.01 | S. cerevisiae deletion strains, locus YHR087W, strain rtc3, hits give low values 1 | S. cerevisiae deletion strains, locus YJL187C, strain SWE1, hits give low values 1 | S. cerevisiae deletion strains, locus YJR043C, strain POL32, hits give low values 0.997 | S. cerevisiae deletion strains, locus YJR075W, strain HOC1, hits give low values 1.03 | S. cerevisiae deletion strains, locus YKL190W, strain CNB1, hits give low values 1.01 | S. cerevisiae deletion strains, locus YLR039C, strain RIC1, hits give low values 1.04 | S. cerevisiae deletion strains, locus YLR058C, strain SHM2 (second series), hits give low values 1 | S. cerevisiae deletion strains, locus YLR085C, strain ARP6, hits give low values 1.03 | S. cerevisiae deletion strains, locus YLR262C, strain YPT6, hits give low values 1.03 | S. cerevisiae deletion strains, locus YML094W, strain GIM5, hits give low values 0.997 | S. cerevisiae deletion strains, locus YMR219W, strain ESC1, hits give low values 1.01 | S. cerevisiae deletion strains, locus YMR263W, strain SAP30, hits give low values 0.963 | S. cerevisiae deletion strains, locus YNL128W, strain TEP1, hits give low values 1.02 | S. cerevisiae deletion strains, locus YNL153C, strain GIM3, hits give low values 1 | S. cerevisiae deletion strains, locus YNL298W, strain CLA4 (second series), hits give low values 1.02 | S. cerevisiae deletion strains, locus YNL322C, strain KRE1, hits give low values 1 | S. cerevisiae deletion strains, locus YNR030W, strain Alg12, hits give low values 1.02 | S. cerevisiae deletion strains, locus YOL006C, strain TOP1, hits give low values 1.06 | S. cerevisiae deletion strains, locus YPL055C, strain LGE1, hits give low values 1.02 | S. cerevisiae deletion strains, locus YPL241C, strain CIN2, hits give low values 0.941 | S. cerevisiae deletion strains, locus YPR135W, strain CTF4, hits give low values 1.06 | S. cerevisiae strains, strain wild type, hits give low values 1.02

— PubChem BioAssay AID1159580 (chemical genetic matrix, 2015)
